Laboratory results as given in PubChem BioAssay (NCI).
This is part of a sample that, as a whole, favours compounds with a hit. Of some 83,000 tested, about 20% had one in any assay.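 Method: cells in 96-well plates; compound added at one concentration; 48 h incubation; percent growth measured; values under 10 scored active.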

Tests used:
Assay in all cases: NCI-60 one-dose screen, 48 h (100 = growth as untreated, 0 = no growth, -100 = all killed)
[1] = system: DU-145 prostate; conditions: 10 µM
[2] = system: K-562 leukemia; conditions: 10 µM
[3] = system: MALME-3M melanoma; conditions: 10 µM
[4] = system: MDA-MB-231 breast; conditions: 10 µM
[5] = system: RXF 393 renal; conditions: 10 µM
[6] = system: SF-268 CNS; conditions: 10 µM
[7] = system: SF-295 CNS; conditions: 10 µM
[8] = system: SF-539 CNS; conditions: 10 µM
[9] = system: M14 melanoma; conditions: 10 µM
[10] = system: HCT-15 colon; conditions: 10 µM
[11] = system: HT29 colon; conditions: 10 µM
[12] = system: SNB-75 CNS; conditions: 10 µM
[13] = system: SNB-19 CNS; conditions: 10 µM
[14] = system: U251 CNS; conditions: 10 µM
[15] = system: PC-3 prostate; conditions: 10 µM
[16] = system: UACC-62 melanoma; conditions: 10 µM unless noted
[17] = system: LOX IMVI melanoma; conditions: 10 µM
[18] = system: SK-MEL-28 melanoma; conditions: 10 µM
[19] = system: UACC-257 melanoma; conditions: 10 µM
[20] = system: SK-MEL-5 melanoma; conditions: 10 µM

Measured: growth

Nc1ccc(N=Nc2ccc(S(=O)(=O)O)cc2)c2ccccc12
inactive: [1] 106% | [2] 94.6% | [3] 83.4% | [4] 87.8% | [5] 101% | [6] 106% | [7] 99.5% | [8] 103% | [9] 99.1% | [10] 99.9% | [11] 107% | [12] 81.6% | [13] 106% | [14] 98.9% | [15] 87.4% | [16] 90.7% | [17] 100% | [18] 103%

CN(C)CCN(Cc1ccccc1)c1ccccc1
inactive: [1] 120% | [2] 81.7% | [3] 123% | [4] 91.7% | [5] 103% | [6] 114% | [7] 110% | [8] 121% | [19] 126% | [10] 105% | [11] 98.3% | [12] 108% | [13] 105% | [14] 106% | [15] 106% | [20] 105% | [16] 97.8% | [17] 93.2% | [18] 113%

COC(=O)/C=C/C(=O)NC(N)=O
inactive: [1] 105% | [2] 105% | [3] 97.4% | [4] 108% | [5] 95.2% | [6] 104% | [7] 95.2% | [8] 96.8% | [9] 106% | [10] 96.3% | [11] 102% | [12] 76.2% | [13] 104% | [14] 96.8% | [15] 96.5% | [20] 104% | [16] 101% | [17] 97.1% | [18] 97.8%

CC(C)C(C#N)(C(C)C)C(C)C
inactive: [1] 111% | [2] 114% | [3] 92.9% | [4] 104% | [5] 115% | [6] 98.1% | [7] 103% | [8] 104% | [19] 96% | [10] 104% | [11] 105% | [12] 98.6% | [13] 108% | [14] 102% | [15] 92.7% | [20] 101% | [16] 102% | [17] 112% | [18] 109%

N#CCCc1ccc(O)cc1
inactive: [1] 117% | [2] 100% | [3] 108% | [4] 116% | [5] 106% | [6] 110% | [7] 97.8% | [8] 99.4% | [9] 108% | [10] 95.1% | [11] 108% | [12] 88.3% | [13] 110% | [14] 96.9% | [15] 102% | [20] 105% | [16] 102% | [17] 107% | [18] 105%

NC(=O)c1ccc(N=C(N)N=C(N)N)cc1
inactive: [1] 107% | [2] 97.6% | [3] 93.1% | [4] 106% | [5] 89.6% | [6] 94.7% | [7] 96.8% | [8] 96.8% | [9] 110% | [10] 95.7% | [11] 105% | [12] 91.2% | [13] 110% | [14] 101% | [15] 93.1% | [20] 93.6% | [16] 105% | [17] 100% | [18] 111%

CC(C)=CC(=O)OC(=O)C=C(C)C
inactive: [1] 101% | [2] 99.1% | [3] 101% | [4] 99.6% | [5] 102% | [6] 103% | [7] 111% | [8] 105% | [9] 107% | [10] 102% | [11] 111% | [12] 90.3% | [13] 104% | [14] 102% | [15] 98.4% | [20] 98.8% | [16] 98.2% | [17] 109% | [18] 102%

C1CNC(C2=NCCN2)=N1
inactive: [1] 100% | [2] 90.4% | [3] 101% | [4] 107% | [5] 113% | [6] 94% | [7] 101% | [8] 98.5% | [9] 103% | [10] 108% | [11] 102% | [12] 100% | [13] 112% | [14] 102% | [15] 98.8% | [20] 101% | [16] 104% | [17] 98% | [18] 109%

CC(=O)NCc1cc(C)c(C)cc1C
inactive: [1] 104% | [2] 94.2% | [3] 88.7% | [4] 110% | [5] 103% | [6] 95.7% | [7] 103% | [8] 102% | [9] 105% | [10] 105% | [11] 97.2% | [12] 87.9% | [13] 109% | [14] 97.9% | [15] 93.5% | [20] 104% | [16] 109% | [17] 98.6% | [18] 103%

CN(C)c1ccc2oc(=O)c3ccccc3c2c1
inactive: [1] 105% | [2] 109% | [3] 97.6% | [4] 77.6% | [5] 106% | [6] 100% | [7] 102% | [8] 80.4% | [19] 106% | [10] 101% | [11] 86.7% | [12] 57.1% | [13] 81.3% | [14] 94.3% | [20] 94.9% | [16] 68.8% | [17] 88.8% | [18] 113%

CCCCCCCCOC(=O)c1ccccn1
inactive: [1] 102% | [2] 115% | [3] 117% | [4] 95.2% | [5] 116% | [6] 97.6% | [7] 133% | [8] 96.9% | [19] 107% | [10] 97.3% | [12] 84.4% | [13] 105% | [14] 110% | [15] 97.4% | [20] 104% | [16] 99.4% | [17] 91.7%

Cc1cc(N)c(S(=O)(=O)O)c(N)c1
inactive: [1] 96.6% | [2] 125% | [3] 118% | [4] 103% | [5] 112% | [6] 109% | [7] 96% | [8] 96.8% | [19] 104% | [10] 105% | [11] 111% | [12] 98.8% | [13] 90.7% | [15] 85.4% | [20] 104% | [16] 92.4% | [17] 94% | [18] 104%

CN(C)/N=C/c1ccccc1O
inactive: [1] 125% | [2] 120% | [3] 109% | [4] 106% | [6] 106% | [7] 112% | [8] 94.6% | [19] 109% | [9] 106% | [10] 100% | [12] 87.8% | [13] 97.8% | [14] 95.4% | [15] 121% | [20] 103% | [16] 98.4% | [17] 98.7% | [18] 111%

c1ccc(Sc2ccccc2)cc1
inactive: [1] 105% | [2] 112% | [3] 94.4% | [4] 109% | [5] 114% | [6] 97% | [8] 103% | [19] 88.3% | [10] 99.4% | [11] 102% | [12] 99.7% | [13] 98.2% | [14] 94.5% | [15] 95.9% | [20] 104% | [16] 101% | [17] 104% | [18] 107%

Sc1ccc(Nc2c3ccccc3nc3ccccc23)cc1
inactive: [1] 104% | [2] 32% | [3] 86% | [4] 98% | [6] 102% | [7] 26.5% | [8] 95.5% | [19] 68.1% | [9] 96.8% | [10] 79.4% | [11] 88.6% | [12] 61.9% | [13] 79.8% | [15] 76.5% | [20] 56.6% | [16] 63% | [17] 88.5% | [18] 101%

O=S(=O)(Cc1ccccc1)c1ccccc1
inactive: [1] 107% | [2] 103% | [3] 106% | [4] 121% | [5] 102% | [6] 101% | [8] 97.7% | [19] 107% | [9] 104% | [10] 102% | [11] 107% | [12] 88.5% | [13] 107% | [15] 102% | [20] 104% | [16] 111% | [17] 107% | [18] 98.5%

Nc1nc(N)c2cc(S(=O)(=O)c3cccc(C(F)(F)F)c3)ccc2n1
inactive: [1] 48% | [2] 17.7% | [3] 63.8% | [4] 67.9% | [5] 62.2% | [6] 29.2% | [8] 51.4% | [19] 43.7% | [9] 44.5% | [10] 33.2% | [11] 22.9% | [13] 43.6% | [14] 32.2% | [15] 39.6% | [20] 28.3% | [16] 32.5% | [17] 28.6% | [18] 69.9%

O=P(O)(O)OCC(O)CO (configuration not stated)
inactive: [1] 107% | [2] 113% | [3] 110% | [4] 111% | [5] 107% | [6] 108% | [8] 105% | [19] 102% | [9] 101% | [10] 104% | [11] 101% | [12] 84% | [13] 104% | [14] 94% | [15] 96.7% | [20] 102% | [16] 108% | [17] 97.9% | [18] 98.2%
